In PubChem BioAssay AID933 (National Center for Advancing Translational Sciences (NCATS), 2007):
Results filed as inconclusive are left out. Entries that show only a call come without a potency. Unmarked numbers belong to inactive results. Activity calls are given as the source filed them. Calls come from the whole dose curve; as a rule, active = well fitted activation curve with a large enough effect in the signal ratio, with a control signal flat; inconclusive = small, poorly fitted or top-dose-only effect, or a change in a side signal; inactive = flat fitted curve, though single readings scatter; the % refers to the signal ratio.
Potency is the fitted concentration of half-maximal effect.

The compounds below were run against Thyrotropin receptor (Homo sapiens) (UniProt P16473) (assay: Secondary Concentration-Response Assay for Agonists of the Thyroid Stimulating Hormone Receptor: HTRF Activity Detection). Conditions: HEK293-TSHR cells, cAMP HTRF ratio, 30 min; series mostly up to 91.7 µM.
Thyrotropin receptor (Homo sapiens), sequence (P16473 whole entry, looked up): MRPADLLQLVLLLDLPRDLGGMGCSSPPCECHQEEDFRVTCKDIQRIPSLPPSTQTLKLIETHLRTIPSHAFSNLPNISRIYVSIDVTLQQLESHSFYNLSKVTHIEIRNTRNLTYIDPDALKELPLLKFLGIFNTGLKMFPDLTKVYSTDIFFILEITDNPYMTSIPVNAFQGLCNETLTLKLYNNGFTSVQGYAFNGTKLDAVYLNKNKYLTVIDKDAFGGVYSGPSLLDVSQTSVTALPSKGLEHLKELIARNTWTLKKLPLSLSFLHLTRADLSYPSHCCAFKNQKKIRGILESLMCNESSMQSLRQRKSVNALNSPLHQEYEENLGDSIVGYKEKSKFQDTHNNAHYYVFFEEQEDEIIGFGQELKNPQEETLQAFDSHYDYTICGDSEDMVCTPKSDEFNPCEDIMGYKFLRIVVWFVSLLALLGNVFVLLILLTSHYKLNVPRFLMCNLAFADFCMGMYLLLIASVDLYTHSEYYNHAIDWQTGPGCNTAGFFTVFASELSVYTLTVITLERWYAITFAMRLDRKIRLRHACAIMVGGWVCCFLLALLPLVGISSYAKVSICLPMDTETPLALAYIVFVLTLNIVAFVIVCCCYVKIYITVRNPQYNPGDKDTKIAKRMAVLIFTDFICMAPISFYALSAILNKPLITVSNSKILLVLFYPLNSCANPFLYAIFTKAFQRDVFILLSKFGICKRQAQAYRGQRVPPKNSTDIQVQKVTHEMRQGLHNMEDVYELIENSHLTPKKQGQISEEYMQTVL
Outline: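 cAMP accumulation was detected by antibody-based HTRF, excitation 330 nm, emissions 615 and 660 nm. Compounds acted for 30 min at room temperature on stably TSHR-transfected HEK 293 cells, with phosphodiesterase inhibitor RO 20-1724 (100 uM) in the medium.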
In the case of COc1ccc(C2Nc3ccccc3C(=O)N2c2ccc(C)cc2)cc1Cn1nnc2ccccc21 (stereo unspecified), the Potency is reported as “inactive”.
With O=C(c1cccs1)N(Cc1ccco1)c1ccc(O)cc1 the Potency was “inactive”.
CCN(CC)CCN1C(=O)c2ccccc2NC1c1ccccc1F (stereo unspecified) was tested, and the Potency was “inactive”.
CS(=O)(=O)N1CCN(C(=O)c2cc(-c3cccs3)nc3ccccc23)CC1 gave an activation of 0.0393% [at 0.00035 µM].
With COc1cccc(OCc2cc(C3Nc4ccccc4C(=O)N3Cc3ccco3)ccc2OC)c1 (stereo unspecified) the Potency was “inactive”.
In the case of CCOC(=O)COc1ccccc1C1Nc2ccccc2C(=O)N1c1cccc(Cl)c1 (stereo unspecified), the Potency is reported as “inactive”.
With COc1ccc(C2Nc3ccccc3C(=O)N2Cc2ccco2)cc1 (stereo unspecified) the Potency was “inactive”.
CCOC(=O)N1CCC(NC(=O)c2ccc(CNS(=O)(=O)c3ccc(F)cc3)cc2)CC1 was tested, and the activation was 0.984% [at 0.00035 µM].
CCOc1cc(C(=O)N(C)c2ccccc2)cc(OCC)c1OCC showed an activation of 1.28% [at 0.00035 µM].
For CCOC(=O)COc1c(OC)cc(Cl)cc1C1Nc2ccccc2C(=O)N1c1ccccc1 (stereo unspecified), the Potency was “inactive”.
For COc1ccc(N2C(=O)c3ccccc3NC2c2ccc(OC)c(CSc3ccccn3)c2)cc1 (stereo unspecified), the Potency was “inactive”.
In the case of O=C(CN(c1ccc2c(c1)OCCO2)S(=O)(=O)c1ccccc1)NCc1ccco1, the activation is reported as -0.333% [at 0.00035 µM].
For COc1cc(C2Nc3ccccc3C(=O)N2Cc2ccco2)cc(OC)c1OC (stereo unspecified), the Potency was “inactive”.
For COc1ccc(C2Nc3ccccc3C(=O)N2c2ccccc2)cc1CSc1ccccn1 (stereo unspecified), the Potency was “inactive”.
O=C(CSc1nc2scc(-c3ccco3)c2c(=O)n1-c1ccccc1)N1CCOCC1 was tested, and the activation was -0.79% [at 0.00035 µM].
With COc1ccc(C2Nc3ccccc3C(=O)N2Cc2cccnc2)cc1COc1ccc(NC(C)=O)cc1 (stereo unspecified) the Potency was 35.5 µM (active).
Cc1nn(C)c(C)c1S(=O)(=O)N(CC(=O)Nc1ccccn1)c1ccc(C(C)C)cc1 gave an activation of -0.155% [at 0.00035 µM].
For COc1ccc(C2Nc3ccccc3C(=O)N2CCc2ccccc2)cc1COc1ccc(NC(C)=O)cc1 (stereo unspecified), the Potency was 7.94 µM (active).
CCN(CC)CCN1C(=O)c2ccccc2NC1c1cccc(F)c1 (stereo unspecified) was tested, and the Potency was “inactive”.
Compound COc1ccc(S(=O)(=O)NCCC(=O)NCc2ccc(F)cc2)cc1 has an activation of -0.0801% [at 0.00035 µM].
Cc1ccc(C2Nc3ccccc3C(=O)N2Cc2ccco2)cc1 (stereo unspecified) was tested, and the Potency was “inactive”.
With COc1ccc(C2Oc3ccccc3C(=O)N2Cc2ccccc2)cc1COc1ccc(NC(C)=O)cc1 (stereo unspecified) the Potency was 12.6 µM (active).
For COc1ccc(O)c(C2Nc3ccccc3C(=O)N2Cc2ccccc2)c1 (stereo unspecified), the Potency was “inactive”.
With COc1ccc(C2Nc3ccccc3C(=O)N2Cc2ccco2)cc1OC (stereo unspecified) the Potency was “inactive”.
With CC(=O)Nc1ccc(OCc2cccc(-c3nc4ccccc4c(=O)n3Cc3ccco3)c2)cc1 the Potency was “inactive”.
Work on O=C(COC(=O)C1c2ccccc2Oc2ccccc21)Nc1ccc2c(c1)OCO2 yielded an activation of 0.151% [at 0.00035 µM].
For CC(=O)N1CCCc2cc(S(=O)(=O)N(CC(C)C)CC(C)C)ccc21, the activation was -0.0207% [at 0.00035 µM].
With O=C1c2ccccc2NC(c2ccccc2Br)N1CCCN1CCOCC1 (stereo unspecified) the Potency was “inactive”.
COCCNC(=O)C(c1ccc(C)o1)N(C(=O)c1snc(C(N)=O)c1N)c1ccc(C)cc1 (stereo unspecified) showed an activation of -0.472% [at 0.00035 µM].
COc1ccc(C2Nc3ccccc3C(=O)N2Cc2ccccc2)cc1COc1ccc(C#N)cc1 (stereo unspecified) was tested, and the Potency was “inactive”.
In the case of COc1ccc(C2Cc3ccccc3C(=O)N2Cc2ccccc2)cc1COc1ccc(NC(C)=O)cc1 (stereo unspecified), the Potency is reported as 10 µM (active).
In the case of O=C1c2ccccc2NC(c2cccc(F)c2)N1Cc1ccco1 (stereo unspecified), the Potency is reported as “inactive”.
In the case of Cc1onc(-c2ccccc2Cl)c1C(=O)Nc1ccc(-n2nncc2-c2ccco2)cc1, the activation is reported as 0.344% [at 0.00035 µM].
With COc1ccc(C2Nc3ccc(NC(=O)CO)cc3C(=O)N2Cc2cccc(Cl)c2)cc1COc1ccc(NC(C)=O)cc1 (stereo unspecified) the Potency was 5.62 µM (active).
With COc1ccc(O)c(-c2nc3ccccc3c(=O)n2Cc2ccccc2)c1 the Potency was “inactive”.
In the case of O=C(COC(=O)C12CC3CC(CC(C3)C1)C2)NCC1CCCO1 (stereo unspecified), the Potency is reported as “inactive”.
